Read-out in assay [1]: Collagen III, COL3A1 (gene 1281)
Nature of the assay: BSK_MyoF_CollagenIII: BioMAP Diversity Plus: MyoF Assay for Collagen III Biomarker Activity (AID 2284239). The settings on record: primary human lung fibroblasts. Put shortly:
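Human lung fibroblasts were dosed with chemicals and, 24 hours later, collagen III was measured by ELISA. Activity was fitted in the positive direction against the DMSO negative-control baseline.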

Read-out in assay [2]: Interleukin 17F (IL17F), IL17F (gene 112744)
Nature of the assay: BSK_BT_xIL17F: BioMAP Diversity Plus: BT Assay for Interleukin 17F (IL17F) Biomarker Activity (AID 2284243). As to conditions: primary human B cells with PBMC. Put shortly: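 B cell/PBMC co-culture (human primary), 24 h compound exposure; sIL-17F by Luminex xMAP; gain-of-signal fit vs DMSO baseline.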

Read-out in assay [3]: Actin alpha 1 (ACTA1), ACTA1 (gene 58)
Nature of the assay: BSK_MyoF_ACTA1: BioMAP Diversity Plus: MyoF Assay for Actin alpha 1 (ACTA1) Biomarker Activity (AID 2284244). As to conditions: primary human lung fibroblasts. Put shortly: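 ELISA read-out of a-SMA in primary human lung fibroblast cultures, 24 h post-dosing. Activity scored in the positive direction versus DMSO baseline.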

Read-out in assay [4]: Interleukin 2 (IL2), IL2 (gene 3558)
Nature of the assay: BSK_BT_xIL2: BioMAP Diversity Plus: BT Assay for Interleukin 2 (IL2) Biomarker Activity (AID 2284245). The settings on record: primary human B cells with PBMC. Put shortly:
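Readout: supernatant IL-2 via Luminex xMAP after 24 h chemical dosing of a B cell/PBMC primary human co-culture. DMSO serves as negative control and baseline; increases in signal were fitted.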

Read-out in assay [5]: Basic fibroblast growth factor (bFGF), FGF2 (gene 2247)
Nature of the assay: BSK_MyoF_bFGF: BioMAP Diversity Plus: MyoF Assay for Basic fibroblast growth factor (bFGF) Biomarker Activity (AID 2284246). The settings on record: primary human lung fibroblasts. Put shortly:
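Primary human lung fibroblast culture, 24 h compound exposure; ELISA read-out of bFGF. Positive-direction fit vs DMSO baseline. Cytotoxicity: SRB stain (0.1% SRB, 10% TCA fixation, 560 nm) in parallel wells.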

Read-out in assay [6]: Collagen IV, COL4A1 (gene 1282)
Nature of the assay: BSK_MyoF_CollagenIV: BioMAP Diversity Plus: MyoF Assay for Collagen IV Biomarker Activity (AID 2284247). As to conditions: primary human lung fibroblasts. Put shortly:
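ELISA read-out of Collagen IV in lung fibroblast cultures, 24 h post-dosing; gain of signal relative to DMSO vehicle baseline defines activity.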

Read-out in assay [7]: Plasminogen activator inhibitor-1 (PAI1), SERPINE1 (gene 5054)
Nature of the assay: BSK_MyoF_PAI1: BioMAP Diversity Plus: MyoF Assay for Plasminogen activator inhibitor-1 (PAI1) Biomarker Activity (AID 2284256).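 For outcome: PAI-1 protein level measured by ELISA in fibroblast cultures; PAI-1 read 24 h after compound addition.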 The settings on record: primary human lung fibroblasts. Put shortly: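 ELISA read-out of PAI-1 from primary human lung fibroblast cultures 24 h after dosing; gain-of-signal fit versus DMSO control.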

Read-out in assay [8]: Interleukin-8 (IL8), CXCL8 (gene 3576)
Nature of the assay: BSK_MyoF_IL8: BioMAP Diversity Plus: MyoF Assay for Interleukin-8 (IL8) Biomarker Activity (AID 2284261). As to conditions: primary human lung fibroblasts. Put shortly: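 ELISA read-out of IL-8 from primary human lung fibroblasts, 24 h post-dose; positive-direction curve fitting relative to DMSO vehicle baseline.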

Assay [9] is described as follows: BSK_MyoF_SRB: Viability Assessment in the BioMAP Diversity Plus: MyoF Assay (AID 2284267).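 Note: total protein by SRB absorbance in parallel cultures as cytotoxicity measure; cells assessed 24 h after compound addition.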 As to conditions: primary human lung fibroblasts. An outline of the steps: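 Lung fibroblast cultures, 24 h post-dose; fix 10% TCA, stain 0.1% SRB, read 560 nm. Signal = total protein as cytotoxicity measure; fitted relative to DMSO negative control.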
Read-out in assay [10]: Matrix Metallopeptidase 1 (MMP1), MMP1 (gene 4312)
Nature of the assay: BSK_MyoF_MMP1: BioMAP Diversity Plus: MyoF Assay for Matrix Metallopeptidase 1 (MMP1) Biomarker Activity (AID 2284268). As to conditions: primary human lung fibroblasts. An outline of the steps:
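ELISA readout of MMP1 in primary human lung fibroblast cultures, 24 h post-dosing. Gain of signal versus DMSO vehicle control defines activity. Parallel SRB staining (0.1% after 10% TCA fixation, 560 nm) flags overt cytotoxicity.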

Read-out in assay [11]: TIMP metallopeptidase inhibitor 1 (TIMP1), TIMP1 (gene 7076)
Nature of the assay: BSK_MyoF_TIMP1: BioMAP Diversity Plus: MyoF Assay for TIMP metallopeptidase inhibitor 1 (TIMP1) Biomarker Activity (AID 2284269). As to conditions: primary human lung fibroblasts. Put shortly: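 TIMP-1 levels were determined by ELISA in human lung fibroblasts treated for 24 h. DMSO served as negative control and baseline for upward curve fitting.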

Read-out in assay [12]: Monokine induced gamma interferon (MIG), CXCL9 (gene 4283)
Nature of the assay: BSK_KF3CT_MIG: BioMAP Diversity Plus: KF3CT Assay for Monokine induced gamma interferon (MIG) Biomarker Activity (AID 2284248). The settings on record: primary human keratinocytes with fibroblasts. Put shortly: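 Human keratinocyte plus foreskin fibroblast primary co-culture dosed with test chemical for 24 h; MIG level measured by ELISA and fitted in the positive direction against DMSO as baseline.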

Read-out in assay [13]: Collagen I, COL1A1 (gene 1277)
Nature of the assay: BSK_hDFCGF_CollagenI: BioMAP Diversity Plus: hDFCGF Assay for Collagen I Biomarker Activity (AID 2284250). As to conditions: primary human foreskin fibroblasts. An outline of the steps:
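ELISA read-out of Collagen I in human dermal foreskin fibroblast cultures, 24 h after dosing. Gain of signal versus DMSO vehicle defines activity.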

Read-out in assay [14]: Plasminogen activator inhibitor-1 (PAI1), SERPINE1 (gene 5054)
Nature of the assay: BSK_KF3CT_PAI1: BioMAP Diversity Plus: KF3CT Assay for Plasminogen activator inhibitor-1 (PAI1) Biomarker Activity (AID 2284252). As to conditions: primary human keratinocytes with fibroblasts. An outline of the steps: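 Keratinocyte + dermal fibroblast co-culture (human primary); 24 h post-dose; PAI-1 by ELISA; gain-of-signal fit vs DMSO control.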

Read-out in assay [15]: Interleukin-8 (IL8), CXCL8 (gene 3576)
Nature of the assay: BSK_KF3CT_IL8: BioMAP Diversity Plus: KF3CT Assay for Interleukin-8 (IL8) Biomarker Activity (AID 2284254). The settings on record: primary human keratinocytes with fibroblasts. An outline of the steps: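 Human primary keratinocyte plus foreskin fibroblast co-culture dosed with test chemicals; IL-8 measured by ELISA 24 h after dosing. Activity fitted in the positive direction relative to DMSO negative control.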

Read-out in assay [16]: Intercellular Adhesion Molecule 1 (ICAM1), ICAM1 (gene 3383)
Nature of the assay: BSK_BE3C_ICAM1: BioMAP Diversity Plus: BE3C Assay for Intercellular Adhesion Molecule 1 (ICAM1) Biomarker Activity (AID 2284278).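 Note: cell-surface ICAM-1 protein level quantified by ELISA.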 The settings on record: primary human bronchial epithelial cells. Put shortly: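 ELISA read-out of ICAM-1 on human lung bronchial epithelial primary cells, 24 h post-dosing; positive-direction curve fit, DMSO = baseline. SRB total-protein staining of parallel cultures flagged overt cytotoxicity.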

Read-out in assay [17]: Interferon-inducible T-cell alpha chemoattractant (ITAC), CXCL11 (gene 6373)
Nature of the assay: BSK_BE3C_ITAC: BioMAP Diversity Plus: BE3C Assay for Interferon-inducible T-cell alpha chemoattractant (ITAC) Biomarker Activity (AID 2284279). The settings on record: primary human bronchial epithelial cells. An outline of the steps:
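The assay measures I-TAC levels by ELISA in human primary bronchial epithelial cell cultures 24 hours after chemical treatment. Values reflect signal increase over the DMSO baseline.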

Read-out in assay [18]: Interleukin-8 (IL8), CXCL8 (gene 3576)
Nature of the assay: BSK_BE3C_IL8: BioMAP Diversity Plus: BE3C Assay for Interleukin-8 (IL8) Biomarker Activity (AID 2284280). The settings on record: primary human bronchial epithelial cells. Put shortly:
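Primary human bronchial epithelial cells (BE3C system) were exposed to test chemical for 24 h, and IL-8 levels were then measured by ELISA. Activity was fitted in the positive (gain-of-signal) direction against a DMSO negative-control baseline.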

Read-out in assay [19]: Epidermal growth factor receptor (EGFR), EGFR (gene 1956)
Nature of the assay: BSK_BE3C_EGFR: BioMAP Diversity Plus: BE3C Assay for Epidermal growth factor receptor (EGFR) Biomarker Activity (AID 2284281). As to conditions: primary human bronchial epithelial cells. Put shortly: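 Human primary bronchial epithelial cells were exposed to compound for 24 h, and cell-surface EGFR was then quantified by ELISA. Activity was fitted in the positive direction against the DMSO vehicle baseline.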

The source made the active and inactive calls. Rule for the calls: active = hit-call score of the fitted dose curve at least 0.9, where 1 is the maximum; inactive = score below 0.9.

In general, AC50 refers to the midpoint of the concentration-response curve, whichever way the signal moves.

For the compound `CC1CCC(C(C)CS)CC1S` (stereo not drawn), the half-maximal activity concentration (AC50) in [1] was 9.71 µM (active); in assay [3], 9.28 µM (active); in [5], 7.89 µM (active); in [6], 11.8 µM (active); in assay [7], 8.22 µM (active); in assay [8] it was 11.1 µM (active). In addition, the half-maximal activity concentration (AC50) in [9] was 9.53 µM (active); in [11], 11.1 µM (active). The result in assay [2], in assay [4] and in assay [10] was inactive.

As to `Nc1cc([N+](=O)[O-])ccc1Cl`, the outcome in [1], in assay [2], in assay [3], in [4], in assay [5] and in assay [6] was inactive. Besides, the outcome in assay [7], in [8], in assay [9], in assay [10] and in assay [11] was inactive.

Regarding `c1ccc2c(c1)c1cccc3ccc4cccc2c4c31`, the outcome in assay [1], in [3], in [4], in assay [5], in assay [8] and in assay [9] was inactive. Besides, the outcome in assay [10] and in assay [11] was inactive. For the same compound, the AC50 in assay [2] is 20 µM (active); in assay [6], 0.0413 µM (active); in assay [7] it was 0.016 µM (active).

On to `O=C(O)c1cn(-c2ccc(F)cc2)c2cc(N3CCNCC3)c(F)cc2c1=O`, for which the result in [1], in assay [2], in assay [3], in assay [4], in [5] and in [6] was inactive. For the same compound, the outcome in assay [7], in assay [8], in [9], in assay [10] and in [11] was inactive.

`CN(CCOc1ccc(CC2SC(=O)NC2=O)cc1)c1ccccn1` (stereo not drawn): the result in assay [1], in [2], in [3], in assay [4], in assay [5] and in assay [8] was inactive. Also, the result in [9] and in [11] was inactive. For the same compound, the half-maximal activity concentration (AC50) was 0.111 µM (active) in assay [6], 0.0541 µM (active) in [7] and 20 µM (active) in assay [10].

`COc1cc(C=O)ccc1OC(=O)C(C)C`: the outcome in assay [12], in [13], in [14], in assay [15], in [16] and in [17] was inactive. The result in [18] and in [19] was inactive.

The values are drawn from PubChem BioAssay (EPA / NIEHS).
